Each structure is given as a SMILES string. About 79,000 compounds went through this panel and 15% of them were active in at least one assay; those are over-represented in the sample as a whole. A number with no mark means an inactive call. Calls of active or inactive are those of the source. Cut-off read from the data, not from the text of the source: active = growth inhibition above about 70%; inactive = the rest.

This note sets out measurements from PubChem BioAssay (NCI).

A short description of assay [1]: NCI Yeast Anticancer Drug Screen. Data for the rad50 strain (AID 155).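 Note: 0% = growth of vehicle-only cultures of the same strain.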 As to conditions: S. cerevisiae rad50 strain growth inhibition; at 50.0 µM; active compounds read high. Summed up: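 Inhibition values express reduced yeast growth in compound-treated cultures relative to vehicle-treated controls.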
A short description of assay [2]: NCI Yeast Anticancer Drug Screen. Data for the mec2-1 strain (AID 157). As to conditions: S. cerevisiae mec2-1 strain, at 50.0 µM, active compounds read high. Summed up: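 Test agents were screened against the mec2-1 yeast strain, with defined DNA repair or cell cycle alteration. Growth was scored as inhibition against vehicle-only controls.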
Assay [3] can be described thus: NCI Yeast Anticancer Drug Screen. Data for the sgs1 mgt1 strain (AID 161).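 Note: 0% = growth of cultures given vehicle only.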 As to conditions: S. cerevisiae sgs1 mgt1 strain, at 50.0 µM, active compounds read high. In short, it runs like this:
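Genetically altered yeast, compound exposure, growth inhibition relative to vehicle.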

A short description of assay [4]: NCI Yeast Anticancer Drug Screen. Data for the cln2 rad14 strain (AID 165).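 Note: 0% = growth equal to vehicle treated cultures.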 As to conditions: S. cerevisiae cln2 rad14 strain, at 50.0 µM, active compounds read high. In short, it runs like this:
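Growth of compound-exposed yeast (cln2 rad14 genotype) measured and expressed as inhibition relative to vehicle.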

The nature of assay [5]: NCI Yeast Anticancer Drug Screen. Data for the bub3 strain (AID 167). The note with it: S. cerevisiae bub3 mutant strain, at 50.0 µM, active compounds read high. In short, it runs like this:
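Steps: expose the mutant yeast strain to compound; grow alongside vehicle-treated cultures; measure growth; express inhibition against the vehicle cultures.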

The nature of assay [6]: NCI Yeast Anticancer Drug Screen. Data for the mlh1 rad18 strain (AID 175). The note with it: S. cerevisiae mlh1 rad18 strain growth inhibition; at 50.0 µM; active compounds read high. Summed up: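 In this whole-cell yeast screen, a strain with altered DNA damage repair is challenged with compound, and its growth is measured against matched vehicle-treated controls.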

As to `CSc1cc2c(cc1[N+](=O)[O-])C(=O)c1cc(F)ccc1-2`, the growth inhibition is 8.7% in assay [1]; 18.1% in assay [2]; 4.45% in assay [3]; -5.5% in assay [4]; 3.15% in assay [5]; 5% in assay [6].
Turning to `O=C(NCCO)Nc1ccccc1F`, the growth inhibition was 10.2% in assay [1]; 3.65% in assay [2]; -3.65% in assay [3]; -27.3% in assay [4]; -7.75% in assay [5]; 5.55% in assay [6].
For the compound `COc1cc2c(c(OC)c1OC)C(=O)[C@H]1OC(=O)N[C@@H]21`, the growth inhibition in assay [1] was 8%; in assay [2], 3.05%; in assay [3] it was 5.2%; in assay [4], 2.1%; in assay [5] it was 12.9%; in assay [6] it was -32%.
For the compound `CCOc1ccccc1C1=CCCCCC1`, the growth inhibition in assay [1] was -0.65%; in assay [2], -5%; in assay [3], -9%; in assay [4] it was -24.6%; in assay [5], -10%; in assay [6], 1.3%.
Regarding `COc1ccc(CC(N)C(=O)OC(C)C)cc1` (stereo not given), the growth inhibition was -16.3% in assay [1]; -12.3% in assay [2]; -5.05% in assay [3]; -36% in assay [4]; 11% in assay [5]; 1.4% in assay [6].
As for `COc1ccc(COCc2ccc(OC)cc2)cc1`, the growth inhibition was 4.55% in assay [1]; -10.6% in assay [2]; 8.7% in assay [3]; -66.5% in assay [4]; 13.8% in assay [5]; 12.7% in assay [6].
As to `O=c1c2cc(Cl)ccc2on1CN1CCOCC1`, the growth inhibition in assay [1] is 3.4%; in assay [2] it was 11.4%; in assay [3], 17%; in assay [4], -3.9%; in assay [5], 5.4%; in assay [6], 5.8%.
Consider `CC(=O)OC/C(C)=N\NS(=O)(=O)c1cc(Cl)c(Cl)cc1Cl`, for which the growth inhibition is 15.1% in assay [1]; 16.4% in assay [2]; 15.8% in assay [3]; 13.8% in assay [4]; 6.8% in assay [5]; 13.5% in assay [6].
Take `C=CCSc1nc2ccc(N3C(=O)C4C5C=CC(C5)C4C3=O)cc2s1` (stereo not given): the growth inhibition in assay [1] is -15.2%; in assay [2], -2.75%; in assay [3] it was -6.35%; in assay [4], -17.6%; in assay [5] it was -8.3%; in assay [6], -27.9%.
Regarding `c1ccc(CCc2ccnc3ccccc23)cc1`, the growth inhibition was 8.15% in assay [1]; 3.1% in assay [2]; -2.9% in assay [3]; 1.6% in assay [4]; 9.15% in assay [5]; 5.55% in assay [6].
As to `OC(c1ccccc1)C(Cc1ccccc1)N1CCCCC1` (stereo not given), the growth inhibition is 2.4% in assay [1]; 1.3% in assay [2]; 23.2% in assay [3]; -4.45% in assay [4]; 7.7% in assay [5]; 5.35% in assay [6].
For the compound `COc1ccc(NC(=O)Nc2cccc(Cl)c2C)c(OC)c1`, the growth inhibition was -0.9% in assay [1]; 9.3% in assay [2]; 32.8% in assay [3]; -3.15% in assay [4]; 9.85% in assay [5]; 5.6% in assay [6].
As to `CCN(CC)CCOC(C)=O`, the growth inhibition in assay [1] was 8.25%; in assay [2] it was -15.7%; in assay [3] it was -19.4%; in assay [4], 0.7%; in assay [5], -11.1%; in assay [6], -26.3%.
In the case of `COc1cc2c(cc1OCc1ccccc1)C(c1cc(OC)c(OC)c(OC)c1)=C1C(=O)OCC1C2` (stereo not given), the growth inhibition is 9.4% in assay [1]; -1.1% in assay [2]; -16.4% in assay [3]; -7.2% in assay [4]; -1.25% in assay [5]; 1% in assay [6].
As for `CC(N=Nc1ccccc1)/N=N/c1nn[nH]n1` (stereo not given), the growth inhibition was 23.8% in assay [1]; -12.2% in assay [2]; -11.6% in assay [3]; -84% in assay [4]; -22% in assay [5]; -3.25% in assay [6].
With `O=C1OC(c2ccccc2)(C2(c3ccccc3)C=C(c3ccccc3)C(=O)O2)C=C1c1ccccc1` (stereo not given), the growth inhibition is 39.2% in assay [1]; -3% in assay [2]; 0.7% in assay [3]; -3.8% in assay [4]; 5.3% in assay [5]; 3.15% in assay [6].
For `CC(C)(NC(=O)OCc1ccccc1)C(=O)OC(=O)C(C)(C)NC(=O)OCc1ccccc1`, the growth inhibition is -15.9% in assay [1]; 21.1% in assay [2]; 5.85% in assay [3]; 13.8% in assay [4]; 2.15% in assay [5]; -19.4% in assay [6].
Take `CC1=CC(=O)Nc2ccccc2S1`: the growth inhibition in assay [1] is 43.2%; in assay [2], 29.2%; in assay [3], 59.2%; in assay [4], 17%; in assay [5], 56%; in assay [6], 23.6%.
For `COC1c2ccccc2C=CN1c1ccc([N+](=O)[O-])cc1[N+](=O)[O-]` (stereo not given), the growth inhibition was 61.8% in assay [1]; 70.4% (active) in assay [2]; 69.2% in assay [3]; 27.4% in assay [4]; 59.1% in assay [5]; 71.2% (active) in assay [6].
Take `O=C1c2cc(O)c(O)cc2O[C@H](c2ccc(O)c(O)c2)[C@H]1O`: the growth inhibition was 2.15% in assay [1]; -35.1% in assay [2]; 11.8% in assay [3]; 16.2% in assay [4]; -8.7% in assay [5]; -46.7% in assay [6].
